# Compound activity deposited in PubChem BioAssay by The Scripps Research Institute Molecular Screening Center.
# This is a sample that favours compounds with a hit; in the whole collection about 3.4% have one here.
# ADAM17 inh = ADAM17 inhibitors, primary screen, biochemical, QFRET. Disintegrin and metalloproteinase domain-containing protein 17 (Homo sapiens), P78536. recombinant ADAM17, EDANS/DABCYL FRET peptide cleavage. inhibition, % at 6.95 µM. actives 0.83% (n = 370,000). AID 720648, 2013;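 active = inhibition above the mean of compounds lying between control limits plus 3 SD, set per campaign, cut at about 8.5% in these data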;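 also: 0% = DMSO-only wells as the low control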
# HGIII-sPLA2 inh = human group III sPLA2 inhibitors, primary screen, biochemical, QFRET, BODIPY PC-A2 liposome substrate; inhibition, % at 12.2 µM; Group 3 secretory phospholipase A2 (Homo sapiens), Q9NZ20; QFRET BODIPY PC-A2 liposome hydrolysis, fluorescence; actives 0.56% (n = 370,000); AID 743126, 2013;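 active = inhibition above mean plus 3 SD of compounds lying within the high and low control bounds, cut at about 19% in these data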;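 also: 0% = median of test compound wells and 100% = no enzyme DMSO wells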
# proKLK7 act = proKLK7 zymogen activators, primary screen, biochemical, fluorescence intensity. actives 0.9% (n = 370,000). activation, % at 7 µM. Kallikrein-7 (Homo sapiens), P49862. purified proKLK7, EDANS-DABCYL substrate fluorescence; 100% is mature enzyme control, 0% vehicle;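 active = activation above the mean of all tested compounds plus 3 SD, computed per campaign excluding outliers beyond control limits, cut at about 13% in these data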
# Target sequence (P49862 whole entry, looked up): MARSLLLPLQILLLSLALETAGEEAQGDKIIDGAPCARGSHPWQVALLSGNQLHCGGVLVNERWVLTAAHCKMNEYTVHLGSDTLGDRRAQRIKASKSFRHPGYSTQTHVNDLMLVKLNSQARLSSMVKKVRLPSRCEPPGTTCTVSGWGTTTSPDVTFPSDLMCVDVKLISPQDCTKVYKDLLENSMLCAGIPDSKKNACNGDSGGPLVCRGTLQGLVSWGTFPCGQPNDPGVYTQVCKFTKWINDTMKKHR
# PLCg1 inh = PLC-gamma1 enzyme inhibitors, primary screen, biochemical, fluorescence, purified enzyme; fluorogenic substrate; actives 0.84% (n = 370,000); inhibition, % at 12.2 µM; in the data active = inhibition above about 9.5%
# ADAM10 inh = human ADAM10 inhibitors, primary screen, biochemical, QFRET, HTS. recombinant ADAM10, EDANS/DABCYL FRET peptide cleavage, 3 h. inhibition, % at 7 µM. actives 0.62% (n = 370,000). AID 720582, 2013;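 active = inhibition above a per-campaign cutoff equal to the mean of compounds falling between control-based bounds plus 3 SD, cut at about 20% in these data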;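 also: 0% = DMSO wells while the 100% control is not disclosed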
# PLC-beta3 inh = human PLC-beta3 inhibitors, primary screen, biochemical, fluorescence | actives 0.18% (n = 370,000) | 1-phosphatidylinositol 4,5-bisphosphate phosphodiesterase beta-3 (Homo sapiens), Q01970 | Purified PLC-beta3, fluorogenic substrate | inhibition, % at 12.2 µM;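 also: 0% = median of compound wells on plate and 100% = full blocker control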
# PLCg1 ctr = PLC-gamma1 enzyme inhibitors, counter-screen for PLC-beta3 inhibitor project, biochemical, fluorescence; shares compounds with PLCg1 inh; purified PLC-gamma1, fluorogenic substrate; inhibition, % at 12.3 µM; actives 3.1% (n = 3,300); AID 743258, 2014; in the data active = inhibition above about 9.5%
# PLCb3 confirm = PLC-beta3 inhibitor confirmation, biochemical, fluorescence, purified enzyme | shares compounds with PLCg1 inh | fluorogenic substrate fluorescence | inhibition, % at 12.3 µM | actives 1% (n = 3,300)
# * = called active by the depositor; · = no result shown; ! = not confirmed by another sample. Rule as the data show it, unless noted: active = inhibition above about 11%; inactive = the rest.
SMILES,ADAM17 inh,HGIII-sPLA2 inh,proKLK7 act,PLCg1 inh,ADAM10 inh,PLC-beta3 inh,PLCg1 ctr,PLCb3 confirm
CCOC(=O)CNC(=O)Cn1cnc2c(cnn2-c2ccc(C)cc2)c1=O,-4,10,3,-4,7,-17,·,·
COc1ccc(-c2nnn3c2nc(NCc2ccccc2)c2ccccc23)cc1,-3,-1,0,-35,-7,-35,·,·
COC(=O)C(C(=O)OC)[C@H]1C=C[C@@H](C(=O)NS(=O)(=O)c2ccc(C)cc2)N(C(C)=O)C1,0,5,0,81*,-5,0,76*,-4
COc1ncnc2c1ncn2CCCN1CCN(Cc2ccc(C)cc2)CC1,-6,10,1,-2,-21,-1,·,·
COc1ccc(C(CC(=O)Nc2cc(C)ccn2)N2Cc3ccccc3C2=O)cc1 (centres undefined),-4,-3,-1,0,-5,-2,·,·
CN(C)c1ccc(-c2csc(C(O)c3ccccc3)n2)cc1 (centres undefined),1,11,0,-2,-2,-1,·,·
CNC(=S)N(Cc1ccc(OC)cc1)C1CC(=O)N(c2ccc(Cl)cc2)C1=O (centres undefined),1,-43,0,9.6*,6,3,8,8
Cc1ccc(/C=C/C(=O)O)cc1S(=O)(=O)NC1CCS(=O)(=O)C1 (centres undefined),5,6,0,11*,0,8,0,1
COCCNC(=S)N(C)[C@H]1C[C@H]2c3[nH]c4c(-c5ccc6c(c5)OCO6)cccc4c3CCN2C(=O)[C@H]1[C@H](C)O,-1,-15,0,-17,-15,-21,·,·
Cc1c(-c2ccccc2)nc2ccccc2c1C(=O)NCc1cccs1,3,-5,-1,4,8,14*,-3,-2
O=C(Nc1ccccc1)C1=C[C@H](C2CC2)C[C@H](OCCCCO)O1,-2,5,1,0,3,1,·,·
COC(=O)C(CC(C)C)N(Cc1ccc(Br)cc1)S(=O)(=O)CCl (centres undefined),3,-10,0,0,13,-1,·,·
OCC[C@H]1C[C@@H](O)[C@H](O)[C@]2(CCc3ccccc3O2)O1,6,8,1,9,0,11*,-5,1
Cc1[nH]c(=O)c(C#N)c(C)c1CSc1ncccn1,2,13,0,12*,-12,6,-6,0
Cc1c(C(=O)NCc2cccnc2)sc2ncn(CC(=O)N3CCCCC3C)c(=O)c12 (centres undefined),2,4,0,11*,3,3,-6,-4
CC(C(=O)NC(C)(C)C)N1C(=O)c2cccc3cccc(c23)C1=O (centres undefined),-171,6,-3,-19,-404,-31,·,·
Cc1ccc(-n2nnnc2SCC(=O)c2c(N)n(CC(C)C)c(=O)n(C)c2=O)cc1,2,10,0,11*,3,3,-5,1
Cc1cc(C(=O)N/N=C/c2cccnc2)n[nH]1,2,10,0,10*,4,-2,-3,0
O=C(CCCN1C(=O)/C(=C\c2ccco2)SC1=S)Nc1ccc(O)cc1C(=O)O,-6,-15,-1,9.6*,-28,-25,-11,-24
Cc1[nH]c2ccccc2c1CCNC(=O)c1ccc2nccnc2c1,-2,2,1,-2,-1,-7,·,·
CSc1cccc(CN2CCC(Oc3ccc(C(=O)N4CCCCC4)cc3)CC2)c1,0,-18,0,1,5,-9,·,·
CC(C)Oc1cccc(C(=O)NC(=S)Nc2ccc(Cl)c(C(=O)O)c2)c1,0,2,0,10*,6,-6,-9,-4
CC(=O)N1C[C@@H](c2c[nH]c3ccccc23)C=C[C@H]1C(=O)NS(=O)(=O)c1ccc(C)cc1,-8,-34,0,53*,-14,-17,48*,-16
Nc1[nH]c(C(=O)c2ccccc2)c(-c2ccc(Br)cc2)c1C(=O)NCCCN1CCOCC1,-7,4,·,-8,-15,-11,·,·
CN(C)S(=O)(=O)c1ccc(NC(=O)CN2C(=O)NC3(CCCC3)C2=O)cc1,1,-4,-1,1,-4,-4,·,·
SMILES,ADAM17 inh,HGIII-sPLA2 inh,proKLK7 act,PLCg1 inh,ADAM10 inh,PLC-beta3 inh,PLCg1 ctr,PLCb3 confirm
CCOC(=O)c1sc(NC(=O)c2ccc(OC)cc2)nc1C,1,2,0,3,-4,2,·,·
Cc1ccc(S(=O)(=O)NC2=C(N3CCN(c4ccccc4F)CC3)C(=O)c3ccccc3C2=O)cc1,-7,8,0,15*!,-4,1,9.8*,8
Cc1ccc(NC(=O)Cn2nc(C(=O)O)c3ccccc3c2=O)c([N+](=O)[O-])c1,0,1,0,1,11,-3,·,·
COc1ccc(CNC(=O)C[C@H]2C(=O)N(Cc3ccc(OC)cc3)C[C@@H]2Cc2ccccc2)cc1,-1,-15,0,11*,18,5,6,7
Cc1ccc(NS(=O)(=O)c2cc(NC(=O)c3cc4c(s3)CCCC4)ccc2C)c(C)c1,-4,-3,-1,0,-6,-1,·,·
CC1=NN(c2ccc(C)cc2C)C(=O)C1C(c1ccccc1O)C1C(=O)N(c2ccc(C)cc2C)N=C1C (centres undefined),5,-7,0,13*,8,6,-7,-4
Cc1c(C(=O)O)sc2ncn(C)c(=O)c12,-4,7,0,14*,-8,7,-7,-6
COCC(=O)N1C[C@H]2CON(C)[C@H]2C[C@H]1c1ccc(N2CCCCC2)cc1,-5,0,0,0,-14,-2,·,·
c1ccc(Cn2ncc3c(N4CCN(c5ccccc5)CC4)ncnc32)cc1,3,0,-1,11*,3,1,-6,-5
CN1C(=O)C(=O)N2C(=C[C@]3(c4c[nH]c5ccccc45)c4ccccc4N[C@H]23)C1=O,-6,-1,·,-3,-5,-13,·,·
CSCC[C@H](NC(=O)CCn1nnc2ccccc2c1=O)C(=O)O,4,6,0,11*,0,12*,6,8
CCCC[C@H]1C2CC(OC(=O)NCCCC(=O)OCC)C(C2)[C@H]2CCCCN21 (some centres undefined),-5,7,0,-3,-3,2,·,·
